The values below come from publication PMC7862700, “An all-to-all approach to the identification of sequence-specific readers for epigenetic DNA modifications on cytosine”.

Holding throughout (test): DAPPL (digital affinity profiling via proximity ligation, sequencing); 10 mM Tris-HCl pH 7.5, 50 mM NaCl, 1 mM DTT, 4% glycerol, room temperature, 30 min; GST-TFs on glutathione beads, 16-mer random dsDNA library, 0.1% formaldehyde crosslink after washing; high values mean tight binding
Holding throughout (details): protein: recombinant; tags: N-terminal GST; dsDNA, one strand shown

One assay addresses T1, FLI1 (Homo sapiens, UniProt Q01543 1-452).
T1 sequence: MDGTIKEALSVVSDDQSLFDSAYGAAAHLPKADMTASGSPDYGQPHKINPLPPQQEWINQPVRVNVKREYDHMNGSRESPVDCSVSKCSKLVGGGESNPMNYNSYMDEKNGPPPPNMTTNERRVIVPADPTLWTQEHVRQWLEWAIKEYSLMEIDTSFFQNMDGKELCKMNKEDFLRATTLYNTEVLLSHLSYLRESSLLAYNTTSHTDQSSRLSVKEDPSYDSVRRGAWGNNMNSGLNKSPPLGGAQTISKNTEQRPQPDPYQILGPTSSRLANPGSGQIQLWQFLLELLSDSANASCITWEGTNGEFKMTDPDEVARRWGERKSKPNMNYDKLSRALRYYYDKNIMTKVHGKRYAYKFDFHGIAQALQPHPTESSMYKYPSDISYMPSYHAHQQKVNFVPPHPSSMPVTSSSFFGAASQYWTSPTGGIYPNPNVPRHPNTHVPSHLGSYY
In short, it runs like this:
(§1)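 After expression in yeast as GST fusions, human transcription factors were bound to glutathione beads, DNA-barcoded and mixed with a tag-only sample. The pools were incubated with 200 nmole of a 16-mer random double-stranded DNA library in Tris/NaCl/DTT/glycerol buffer (30 min, room temperature), washed and crosslinked with 0.1% formaldehyde. Proximity ligation with BsaI/T4 ligase ran for 1 h at 37 °C, before PCR amplification and sequencing on an Illumina NextSeq500. Binding signal is a hexamer's read frequency for a factor divided by its frequency for the tag-only sample.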

Another assay deals with T2, ELK1 (Homo sapiens, UniProt P19419 1-428).
T2 sequence: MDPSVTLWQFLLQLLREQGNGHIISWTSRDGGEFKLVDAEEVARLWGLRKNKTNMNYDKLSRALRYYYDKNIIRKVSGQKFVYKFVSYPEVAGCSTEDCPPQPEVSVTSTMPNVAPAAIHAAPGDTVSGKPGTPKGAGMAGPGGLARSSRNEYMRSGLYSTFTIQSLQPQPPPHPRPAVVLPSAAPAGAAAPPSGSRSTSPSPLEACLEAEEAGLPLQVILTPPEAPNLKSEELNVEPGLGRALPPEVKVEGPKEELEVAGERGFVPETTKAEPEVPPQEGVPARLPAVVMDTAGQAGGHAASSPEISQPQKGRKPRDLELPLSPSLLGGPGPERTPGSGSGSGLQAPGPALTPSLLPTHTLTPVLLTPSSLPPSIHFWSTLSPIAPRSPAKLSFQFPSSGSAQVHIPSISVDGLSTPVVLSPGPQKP
In a few lines: as §1

A further assay deals with T3, GABPA (Homo sapiens, UniProt Q06546 1-454).
T3 sequence: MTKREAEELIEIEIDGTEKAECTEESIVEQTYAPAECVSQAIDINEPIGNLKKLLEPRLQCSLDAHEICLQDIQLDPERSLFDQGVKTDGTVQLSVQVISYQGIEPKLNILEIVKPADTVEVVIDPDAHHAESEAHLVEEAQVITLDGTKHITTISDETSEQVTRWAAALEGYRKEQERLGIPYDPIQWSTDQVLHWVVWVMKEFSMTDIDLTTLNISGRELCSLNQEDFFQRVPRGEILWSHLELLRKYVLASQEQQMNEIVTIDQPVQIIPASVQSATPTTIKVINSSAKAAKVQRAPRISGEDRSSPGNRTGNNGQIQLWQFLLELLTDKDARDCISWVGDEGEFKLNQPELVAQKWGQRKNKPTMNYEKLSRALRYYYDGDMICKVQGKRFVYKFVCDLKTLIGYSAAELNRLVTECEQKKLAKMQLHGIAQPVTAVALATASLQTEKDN
In short, it runs like this:
as §1

A further assay addresses T4, ERG (Homo sapiens, UniProt P11308 1-479).
T4 sequence: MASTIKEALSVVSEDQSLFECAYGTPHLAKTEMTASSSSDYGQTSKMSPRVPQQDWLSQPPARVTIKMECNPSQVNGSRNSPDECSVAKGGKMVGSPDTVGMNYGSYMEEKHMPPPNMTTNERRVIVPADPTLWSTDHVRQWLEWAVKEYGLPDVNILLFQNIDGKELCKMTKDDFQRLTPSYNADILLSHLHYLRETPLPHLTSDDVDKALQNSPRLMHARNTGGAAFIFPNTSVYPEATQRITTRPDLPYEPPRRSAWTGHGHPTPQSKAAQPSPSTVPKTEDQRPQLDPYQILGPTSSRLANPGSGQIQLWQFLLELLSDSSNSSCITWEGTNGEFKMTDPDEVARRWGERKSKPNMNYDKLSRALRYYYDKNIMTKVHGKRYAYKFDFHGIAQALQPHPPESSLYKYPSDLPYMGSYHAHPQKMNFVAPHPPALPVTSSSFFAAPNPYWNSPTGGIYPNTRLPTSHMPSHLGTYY
In short, it runs like this:
as §1

The target of another assay is ELF1 (Homo sapiens, UniProt P32519 1-619). In short, it runs like this: as §1
Sequence of ELF1 (P32519 whole entry): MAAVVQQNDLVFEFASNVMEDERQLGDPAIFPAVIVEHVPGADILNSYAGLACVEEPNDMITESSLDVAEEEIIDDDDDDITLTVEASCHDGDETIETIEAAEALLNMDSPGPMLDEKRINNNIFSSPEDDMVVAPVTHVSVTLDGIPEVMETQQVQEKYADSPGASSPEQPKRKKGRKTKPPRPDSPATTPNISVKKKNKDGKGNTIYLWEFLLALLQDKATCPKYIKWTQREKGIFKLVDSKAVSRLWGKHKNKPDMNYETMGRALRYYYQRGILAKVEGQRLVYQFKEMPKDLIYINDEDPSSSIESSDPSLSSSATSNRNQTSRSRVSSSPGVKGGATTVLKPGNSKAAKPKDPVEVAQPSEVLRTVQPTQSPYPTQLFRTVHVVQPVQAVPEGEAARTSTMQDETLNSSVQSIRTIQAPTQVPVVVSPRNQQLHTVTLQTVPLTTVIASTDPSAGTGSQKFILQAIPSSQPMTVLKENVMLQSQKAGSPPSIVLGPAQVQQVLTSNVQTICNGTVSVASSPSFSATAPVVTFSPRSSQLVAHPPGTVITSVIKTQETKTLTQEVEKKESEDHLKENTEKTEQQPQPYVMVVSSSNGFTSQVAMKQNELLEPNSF
The target of a further assay is T5, EHF (Homo sapiens, UniProt Q9NZC4 1-300).
T5 sequence: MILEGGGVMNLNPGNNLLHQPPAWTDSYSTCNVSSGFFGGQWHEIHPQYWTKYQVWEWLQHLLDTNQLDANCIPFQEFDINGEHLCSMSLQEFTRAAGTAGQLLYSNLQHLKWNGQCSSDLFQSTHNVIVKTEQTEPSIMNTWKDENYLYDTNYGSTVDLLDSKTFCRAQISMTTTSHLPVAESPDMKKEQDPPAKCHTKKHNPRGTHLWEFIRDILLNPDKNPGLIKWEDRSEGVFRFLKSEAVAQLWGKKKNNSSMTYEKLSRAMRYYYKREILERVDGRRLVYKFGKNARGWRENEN
In a few lines:
as §1

The next assay concerns the target SPI1 (Homo sapiens, UniProt P17947 1-270). In a few lines:
as §1

The target in another assay is SPIB (Homo sapiens, UniProt Q01892 1-262). In a few lines:
as §1

Another assay deals with T6, ELK3 (Homo sapiens, UniProt P41970 1-407).
T6 sequence: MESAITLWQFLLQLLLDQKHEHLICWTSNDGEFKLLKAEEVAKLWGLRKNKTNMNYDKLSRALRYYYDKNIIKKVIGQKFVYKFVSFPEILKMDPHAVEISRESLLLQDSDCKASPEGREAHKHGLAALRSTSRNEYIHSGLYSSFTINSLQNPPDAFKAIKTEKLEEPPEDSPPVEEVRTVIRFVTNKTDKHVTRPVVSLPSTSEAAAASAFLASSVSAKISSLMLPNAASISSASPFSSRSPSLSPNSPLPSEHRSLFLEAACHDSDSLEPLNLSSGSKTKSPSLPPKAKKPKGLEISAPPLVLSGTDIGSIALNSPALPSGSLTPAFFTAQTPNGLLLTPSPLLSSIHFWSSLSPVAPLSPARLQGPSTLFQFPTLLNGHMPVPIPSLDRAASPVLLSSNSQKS
In short, it runs like this:
as §1

Sequence of SPIB (Q01892 whole entry): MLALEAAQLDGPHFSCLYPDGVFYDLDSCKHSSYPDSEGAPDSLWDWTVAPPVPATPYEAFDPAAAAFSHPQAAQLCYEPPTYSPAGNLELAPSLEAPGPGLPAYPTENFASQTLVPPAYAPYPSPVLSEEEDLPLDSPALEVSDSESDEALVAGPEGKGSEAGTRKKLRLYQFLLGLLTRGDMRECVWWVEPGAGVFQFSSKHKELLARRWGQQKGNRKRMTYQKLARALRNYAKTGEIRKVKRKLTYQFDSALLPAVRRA

TTCCGT: the binding signal with FLI1 was 1.79 fold enrichment (6-mer frequency, TF over GST control); with ELK1 it was 2.11 fold enrichment (6-mer frequency, TF over GST control); in the assay with GABPA, 1.76 fold enrichment (6-mer frequency, TF over GST control); with ERG, 2.13 fold enrichment (6-mer frequency, TF over GST control); with ELF1, 1.74 fold enrichment (6-mer frequency, TF over GST control); with EHF it was 2 fold enrichment (6-mer frequency, TF over GST control). Moreover, the binding signal was 2.14 fold enrichment (6-mer frequency, TF over GST control) in the assay with SPI1; 2.07 fold enrichment (6-mer frequency, TF over GST control) with SPIB; 1.86 fold enrichment (6-mer frequency, TF over GST control) with ELK3.
Turning to AAAGTT, the binding signal with FLI1 was 1.07 fold enrichment (6-mer frequency, TF over GST control); in the assay with ELK1 it was 1.05 fold enrichment (6-mer frequency, TF over GST control); with GABPA, 1.13 fold enrichment (6-mer frequency, TF over GST control); with ERG, 1.02 fold enrichment (6-mer frequency, TF over GST control); with ELF1, 1.08 fold enrichment (6-mer frequency, TF over GST control); with EHF it was 1.1 fold enrichment (6-mer frequency, TF over GST control). Besides, the binding signal with SPI1 was 1.07 fold enrichment (6-mer frequency, TF over GST control); with SPIB, 1.16 fold enrichment (6-mer frequency, TF over GST control); with ELK3 it was 1.17 fold enrichment (6-mer frequency, TF over GST control).
For the sequence TGTACC, the binding signal in the assay with FLI1 is 1.42 fold enrichment (6-mer frequency, TF over GST control); with ELK1, 1.36 fold enrichment (6-mer frequency, TF over GST control); with GABPA, 1.29 fold enrichment (6-mer frequency, TF over GST control); with ERG it was 1.26 fold enrichment (6-mer frequency, TF over GST control); in the assay with ELF1, 1.34 fold enrichment (6-mer frequency, TF over GST control); with EHF, 1.35 fold enrichment (6-mer frequency, TF over GST control). Also, the binding signal with SPI1 is 1.33 fold enrichment (6-mer frequency, TF over GST control); in the assay with SPIB it was 1.22 fold enrichment (6-mer frequency, TF over GST control); with ELK3, 1.28 fold enrichment (6-mer frequency, TF over GST control).
For the sequence GTGACC, the binding signal in the assay with FLI1 was 1.29 fold enrichment (6-mer frequency, TF over GST control); with ELK1 it was 1.27 fold enrichment (6-mer frequency, TF over GST control); with GABPA, 1.18 fold enrichment (6-mer frequency, TF over GST control); in the assay with ERG, 1.24 fold enrichment (6-mer frequency, TF over GST control); with ELF1, 1.25 fold enrichment (6-mer frequency, TF over GST control); with EHF it was 1.36 fold enrichment (6-mer frequency, TF over GST control). The binding signal with SPI1 is 1.32 fold enrichment (6-mer frequency, TF over GST control); with SPIB it was 1.24 fold enrichment (6-mer frequency, TF over GST control); with ELK3, 1.03 fold enrichment (6-mer frequency, TF over GST control).
CAAATG: the binding signal with FLI1 is 1.11 fold enrichment (6-mer frequency, TF over GST control); with ELK1, 1.16 fold enrichment (6-mer frequency, TF over GST control); with GABPA, 1.08 fold enrichment (6-mer frequency, TF over GST control); with ERG, 1.16 fold enrichment (6-mer frequency, TF over GST control); in the assay with ELF1, 1.22 fold enrichment (6-mer frequency, TF over GST control); with EHF, 1.1 fold enrichment (6-mer frequency, TF over GST control). The binding signal with SPI1 is 1.25 fold enrichment (6-mer frequency, TF over GST control); with SPIB, 1.13 fold enrichment (6-mer frequency, TF over GST control); with ELK3 it was 1.09 fold enrichment (6-mer frequency, TF over GST control).
For the sequence GACCTC, the binding signal with FLI1 is 1.22 fold enrichment (6-mer frequency, TF over GST control); with ELK1 it was 1.35 fold enrichment (6-mer frequency, TF over GST control); in the assay with GABPA, 1.35 fold enrichment (6-mer frequency, TF over GST control); in the assay with ERG, 1.38 fold enrichment (6-mer frequency, TF over GST control); with ELF1, 1.39 fold enrichment (6-mer frequency, TF over GST control); with EHF it was 1.31 fold enrichment (6-mer frequency, TF over GST control). Besides, the binding signal is 1.36 fold enrichment (6-mer frequency, TF over GST control) with SPI1; 1.42 fold enrichment (6-mer frequency, TF over GST control) in the assay with SPIB; 1.33 fold enrichment (6-mer frequency, TF over GST control) with ELK3.
As for CCTGAA, the binding signal with FLI1 is 1.35 fold enrichment (6-mer frequency, TF over GST control); with ELK1, 1.39 fold enrichment (6-mer frequency, TF over GST control); in the assay with GABPA it was 1.39 fold enrichment (6-mer frequency, TF over GST control); with ERG, 1.41 fold enrichment (6-mer frequency, TF over GST control); in the assay with ELF1, 1.35 fold enrichment (6-mer frequency, TF over GST control); with EHF, 1.33 fold enrichment (6-mer frequency, TF over GST control). Moreover, the binding signal was 1.35 fold enrichment (6-mer frequency, TF over GST control) with SPI1; 1.42 fold enrichment (6-mer frequency, TF over GST control) in the assay with SPIB; 1.32 fold enrichment (6-mer frequency, TF over GST control) in the assay with ELK3.
